Assay outcomes deposited in PubChem by several laboratories.
Beta apoptosis: beta cell apoptosis inhibition | INS-1E cytokine-induced death, ATP luminescence, 48 h; percent of positive-control rescue, neutral wells zero | protection from apoptosis, % (test concentration not listed) | actives 0.8% (n = 300,000) | AID 435005;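 active = Every replicate reaches about 75%, or at least half do and their mean reaches it too, limit read from the data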;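 note: 0% = cytokine-treated negative control wells and 100% = positive control rescue; higher means more ATP so stronger rescue from cytokine killing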
Mdm2-MdmX inh: inhibitors of human Mdm2/MdmX interaction; inhibition, % at 8 µM; actives 3% (n = 330,000); O15151+Q00987; AID 485346; SaOS-2 split-luciferase Mdm2/MdmX complementation, luminescence;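 active = inhibition of at least 50% at 8 µM in the primary screen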
Target sequence (O15151 whole entry, looked up): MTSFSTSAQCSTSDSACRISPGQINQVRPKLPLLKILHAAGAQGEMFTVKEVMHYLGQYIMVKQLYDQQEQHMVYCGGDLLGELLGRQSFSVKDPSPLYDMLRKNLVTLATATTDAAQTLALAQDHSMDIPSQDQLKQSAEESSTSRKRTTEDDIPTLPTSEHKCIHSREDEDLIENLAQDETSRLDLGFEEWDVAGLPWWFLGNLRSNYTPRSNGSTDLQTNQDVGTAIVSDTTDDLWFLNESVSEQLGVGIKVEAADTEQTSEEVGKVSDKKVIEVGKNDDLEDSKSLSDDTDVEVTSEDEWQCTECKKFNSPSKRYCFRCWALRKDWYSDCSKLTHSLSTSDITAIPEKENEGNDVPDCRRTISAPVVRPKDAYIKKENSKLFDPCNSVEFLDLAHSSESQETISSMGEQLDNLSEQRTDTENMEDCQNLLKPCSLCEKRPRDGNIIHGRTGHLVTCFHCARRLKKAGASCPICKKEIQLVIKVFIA
Target sequence (Q00987 whole entry, looked up): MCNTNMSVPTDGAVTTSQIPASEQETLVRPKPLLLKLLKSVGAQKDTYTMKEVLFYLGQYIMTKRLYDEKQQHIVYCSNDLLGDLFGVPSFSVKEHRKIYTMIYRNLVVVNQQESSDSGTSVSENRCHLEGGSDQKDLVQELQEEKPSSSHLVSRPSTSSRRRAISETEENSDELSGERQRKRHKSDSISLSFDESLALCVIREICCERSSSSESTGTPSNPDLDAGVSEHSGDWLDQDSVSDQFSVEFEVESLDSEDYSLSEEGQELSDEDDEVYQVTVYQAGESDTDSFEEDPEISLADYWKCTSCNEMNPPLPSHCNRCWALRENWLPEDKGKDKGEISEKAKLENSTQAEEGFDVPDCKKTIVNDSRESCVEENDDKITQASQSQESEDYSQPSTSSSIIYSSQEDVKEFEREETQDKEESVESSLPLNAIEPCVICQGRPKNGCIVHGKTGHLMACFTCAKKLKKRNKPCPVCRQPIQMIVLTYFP
Calb FLC: affects C. albicans growth with fluconazole | C. albicans CaCi-2 (fluconazole-resistant clinical isolate) + fluconazole, Alamar Blue growth, 48 h | growth inhibition, % (no concentration beside the values) | actives 0.57% (n = 300,000);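 active = growth inhibition above about 58% in most replicates, limit read from the data, passing the limit was not always enough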;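 note: all wells also contain fluconazole at 8 µg/ml as a sub-toxic cotreatment; 0% = median of DMSO wells and 100% = median of geldanamycin control wells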
PP5 primary: inhibitors of human protein phosphatase 5 (PP5) | P53041 | purified PP5c, OMFP substrate fluorescence | inhibition, % at 6.7 µM | actives 0.18% (n = 320,000) | AID 1987;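 active = inhibition above the campaign's mean inhibition across all tested compounds plus 3 SD, cut at about 9.5% in these data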;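 note: 0% = DMSO only and 100% = 100 µM cantharidin control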
PP1 counter: blocks human PP1-alpha phosphatase, a PP5 counter-screen; inhibition, % at 6.7 µM; purified PP1alpha, OMFP fluorescence; actives 0.9% (n = 320,000); AID 2235; P62136;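 active = inhibition above the mean inhibition of all tested compounds plus 3 SD, computed separately for each screening campaign, cut at about 15% in these data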
CSC inhib: blocks cancer stem cells | cancer stem cell-like cells viability, luminescence | inhibition, % at 7.5 µM | actives 1.1% (n = 300,000) | AID 2717; in the data active = inhibition above about 75%; tested in HMLE shEcad cells
Mdm2-MdmX conf: confirmation of human Mdm2/MdmX interaction inhibitors. actives 55% (n = 10,000). Mdm2-MdmX binding, luminescent assay. shares compounds with Mdm2-MdmX inh. inhibition, % at 8 µM. AID 489028; in the data active = inhibition above about 40%
FLuc counter: counter-screen for Mdm2/MdmX inhibitors: full-length luciferase; shares compounds with Mdm2-MdmX inh; SaOS-2 full-length luciferase counterscreen, luminescence; inhibition, % at 8 µM; actives 77% (n = 6,200); AID 504607;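 active = mean inhibition at 8 µM reaching about 37%, which flags the compound as non-specific, limit read from the data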;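 note: p53-null SaOS-2 cells with luciferase driven by a doxycycline-inducible promoter; compound on cells about two nights before reading with doxycycline added after day one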
The depositor's hits bear a star; . = not tested or not shown. Compounds with a hit are over-represented: about 4.9% of the library has one in this group of screens.

SMILES	Beta apoptosis	Mdm2-MdmX inh	Calb FLC	PP5 primary	PP1 counter	CSC inhib	Mdm2-MdmX conf	others
Cc1cccc(/C=C/c2onc(C)c2[N+](=O)[O-])n1	-7	100*	-8	-1	-1	51	71*	FLuc counter=22
C=CC[C@H](CC(=O)N(CCO)Cc1ccccc1)C(=O)N[C@@H](COC(=O)[C@@H](CC=C)CC(=O)OC(C)(C)C)Cc1c[nH]c2ccccc12	6	49	.	.	.	.	.
COc1ccc(N2C(=NC(=O)CCC3CCCC3)SC3CS(=O)(=O)CC32)cc1 (stereo not drawn)	-2	24	3	0	-4	-14	.
COc1cccc(/C=N/NC(=O)CNC(=O)CCc2ccccc2)c1O	0	31	-4	1	-3	44	.
CCOc1ccccc1NS(=O)(=O)c1ccc(-c2cnc(C3CC3)o2)cc1	45	73*	24	4	-1	17	56*	FLuc counter=117*
Cc1cccc(CN2C(=O)/C(=C\c3ccc(C(=O)NCCCN4CCN(C)CC4)cc3)Oc3ccccc32)c1	22	100*	5	4	3	105*	56*	FLuc counter=36*
CCc1nnc(NC(=O)c2nc(Cl)ccc2Cl)s1	-4	8	4	.	.	-23	.
C[C@H]1CN([C@@H](C)CO)C(=O)Cc2cc(NC(=O)CCC(F)(F)F)ccc2O[C@H]1CN(C)S(=O)(=O)c1ccc(Cl)cc1	.	55*	.	.	.	.	50*	FLuc counter=65*
COc1ccc(N2CCN(C(=O)Cn3ncc4c([nH]c5ccccc54)c3=O)CC2)cc1	-2	50*	0	0	4	8	16
COc1ccc(C(=O)O/N=C(\N)Cc2ccc(Cl)cc2)cc1OC	10	100*	13	1	-1	-13	93*	FLuc counter=42*
COc1ccc(-c2noc(CCCC(=O)Nc3ccc(C(N)=O)cc3)n2)cc1OC	0	1	-1	-1	-4	-6	.
COC(=O)CSc1nc2ccc(NC(=O)CSc3nnnn3Cc3ccccc3)cc2s1	6	94*	21	0	0	2	32
O=C(c1ccco1)N1CCN(C(=O)c2cnn(-c3ccc(Cl)cc3)c2C2CCNCC2)CC1	1	7	-9	-2	-2	-1	.
Oc1ccc2ccccc2c1/C=N/Nc1nnc(-c2ncc[nH]2)c2ccccc12	107*	81*	108*	1	14	100*	83*	FLuc counter=55*
COc1ccc(-c2cc(-c3cccs3)c(C#N)c(SCC(=O)NCc3ccccc3OC)n2)cc1	29	84*	-5	2	-3	14	30
COc1cccc(CC2(CO)CCCN(Cc3[nH]c4ccc(C)cc4c3C)C2)c1 (stereo not drawn)	-2	63*	-9	3	2	53	20
COc1ccccc1C(=O)ON=C1c2ccccc2-c2ccccc21	-2	9	-8	0	-2	4	.
COc1ccc(-c2cc(C(F)(F)F)nc(N3CCN(C)CC3)n2)cc1	.	4	-15	4	4	3	.
Cc1noc(-c2ccc(Cl)cc2)c1C(=O)O/N=C(\N)c1ccc(C(C)(C)C)cc1	39	100*	1	3	0	171*	98*	FLuc counter=60*
O=C(Cn1nnc(-c2ccccc2)n1)N/N=C/c1cc([N+](=O)[O-])ccc1O	-3	53*	-3	1	-4	-10	12
CC(C)(C)[C@H](N)C(=O)N[C@H]1CCC2C3CC=C4C[C@@H](O)CC[C@]4(C)C3CC[C@@]21C (stereo partly drawn)	52	100*	.	.	.	104*	100*	FLuc counter=52*
O=C(CC1C(=O)NCCN1C(=O)c1ccc([N+](=O)[O-])cc1)Nc1ccc(F)cc1 (stereo not drawn)	2	24	-4	1	-4	-9	.
O=C(CCS(=O)(=O)c1ccccc1)N(CCCN1CCOCC1)c1nc2ccccc2s1	.	78*	12	1	-4	67	43*	FLuc counter=74*
Cc1cc(C(=O)COC(=O)c2cccnc2Cl)c(C)n1CC1CCCO1 (stereo not drawn)	8	79*	11	-1	-4	-15	82*	FLuc counter=97*
COc1cc(OC)c2c(-c3ccccc3)cc(=O)oc2c1C(CCN1CCCC(C)C1)c1ccc(N(C)C)cc1 (stereo not drawn)	16	77*	-22	5	12	30	18
SMILES	Beta apoptosis	Mdm2-MdmX inh	Calb FLC	PP5 primary	PP1 counter	CSC inhib	Mdm2-MdmX conf	others
CCCCn1c(=O)[nH]c(=O)c2c1nc(-c1ccc(-c3ccccc3Br)o1)n2CCOC	-2	53*	0	4	0	6	6
CC(=O)n1cc(N(C(=O)CCl)c2ccc(C)cc2)c2ccccc21	-12	99*	32	1	2	18	100*	FLuc counter=52*
C#CC(=O)N(c1ccc(OC)c(OC)c1)C(C(=O)NC1CCCC1)c1cccs1 (stereo not drawn)	50	99*	2	2	0	10	100*	FLuc counter=53*
CCOC(=O)N1CCN(S(=O)(=O)c2ccc(C(=O)N(CCN(C)C)c3nc4ccc(Cl)cc4s3)cc2)CC1	2	-10	-32	-1	-1	7	.
O=[N+]([O-])c1cc([N+](=O)[O-])c(Oc2cccnc2Br)cc1NN1CCCCC1	-1	56*	2	2	-1	33	13
COc1ccc(C(=O)NC2CCCc3ccccc32)cc1S(=O)(=O)N1CCOCC1 (stereo not drawn)	8	2	-2	1	1	-15	.
COc1ccc2oc(=O)c(/C(C)=N/Nc3nc(-c4cc(C)ccc4C)cs3)cc2c1	.	5	9	-1	4	0	.
C/C=C(\C)C(=O)O[C@H](c1cc2ccc(=O)oc2cc1OC)[C@@H](O)C(C)(C)O	3	20	.	3	-5	-7	.
COc1ccc(-c2sc3ccc(OC)cc3c2-c2ccc(O)cc2)cc1	12	27	.	.	.	.	.
Cc1ccc(S(=O)(=O)N2CCOCC2)cc1C(=O)OCC(=O)NC1CCCC1	-1	14	.	.	.	-16	.
Cc1ccc(C(=O)N(C)CC(=O)Nc2ccc(F)c(F)c2F)o1	9	-1	4	2	-1	9	.
CC(C)C1Nc2ccc(C(=O)O)cc2C2C=CCC21 (stereo not drawn)	0	5	2	1	5	-4	.
COCCCN(Cc1cccs1)S(=O)(=O)c1csc(C(N)=O)c1	-9	8	10	1	4	-7	.
CCOC(=O)C1(Cc2ccccc2C(F)(F)F)CCN(CC(O)CO)CC1 (stereo not drawn)	-3	14	-12	-4	-8	1	.
